# Laboratory results published in PubChem BioAssay (EPA / NIEHS).
# The source made the active and inactive calls. How the source made its calls: active means hit-call score of the fitted dose curve at least 0.9, where 1 is the maximum; inactive means score below 0.9.
# Legend:
# [1] = read-out: Cyclin D2 (CCND2), CCND2 (gene 894); assay: LTEA_HepaRG_CCND2: Life Technologies and Expression Analysis (LTEA) Assay for Cyclin D2 (CCND2) using HepaRG (AID 2283449); conditions: mRNA level, 48 h; actives raise or lower the signal;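 further: CCND2 transcript measured by TaqMan qRT-PCR and normalised to three housekeeping genes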
# Summary of the method: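 HepaRG, 48 h dosing, 8-pt half-log curve from 100 uM, 0.5% DMSO; duplicate wells. Readout: CCND2 transcript by microfluidic qRT-PCR, housekeeping-normalised; bidirectional fit vs DMSO baseline.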
# [2] = read-out: Cyclin Dependent Kinase Inhibitor 1A (CDKN1A), CDKN1A (gene 1026); assay: LTEA_HepaRG_CDKN1A: Life Technologies and Expression Analysis (LTEA) Assay for Cyclin Dependent Kinase Inhibitor 1A (CDKN1A) using HepaRG (AID 2283450); conditions: mRNA level, 48 h; actives raise or lower the signal
# Summary of the method: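 Differentiated HepaRG cells in serum-free induction medium, exposed 48 h in duplicate to eight half-log concentrations up to 100 uM in 0.5% DMSO. mRNA measured by TaqMan qRT-PCR, normalized to ACTB, GAPDH, POLR2A; bidirectional fit versus DMSO.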
# [3] = read-out: Cyclin D1 (CCND1), CCND1 (gene 595); assay: LTEA_HepaRG_CCND1: Life Technologies and Expression Analysis (LTEA) Assay for Cyclin D1 (CCND1) using HepaRG (AID 2283451); conditions: mRNA level, 48 h; actives raise or lower the signal
# Summary of the method: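 Differentiated HepaRG cells exposed 48 h in serum-free induction medium to eight half-log concentrations from 100 uM top, 0.5% DMSO, duplicates. CCND1 mRNA measured by Fluidigm TaqMan qRT-PCR, normalised to ACTB, GAPDH, POLR2A; bidirectional fit.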
# [4] = read-out: catalase (CAT), CAT (gene 847); assay: LTEA_HepaRG_CAT: Life Technologies and Expression Analysis (LTEA) Assay for catalase (CAT) using HepaRG (AID 2283452); conditions: mRNA level, 48 h; actives raise or lower the signal;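 on AC50: TaqMan qRT-PCR signal normalized to ACTB GAPDH and POLR2A housekeeping genes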
# Summary of the method: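 HepaRG cells in serum-free induction medium, 0.5% DMSO vehicle, exposed 48 h in duplicate over 8 half-log concentrations from 100 uM. CAT mRNA measured by qRT-PCR, normalized to ACTB, GAPDH, POLR2A; bidirectional fit versus DMSO.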
# [5] = read-out: flavin-containing dimethylaniline monooxygenases 3 (FMO3), FMO3 (gene 2328); assay: LTEA_HepaRG_FMO3: Life Technologies and Expression Analysis (LTEA) Assay for flavin-containing dimethylaniline monooxygenases 3 (FMO3) using HepaRG (AID 2283453); conditions: mRNA level, 48 h; actives raise or lower the signal;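 on AC50: FMO3 transcript by TaqMan qRT-PCR normalized to ACTB GAPDH and POLR2A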
# Summary of the method: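 FMO3 transcript quantified by TaqMan qRT-PCR against three housekeeping genes after 48 h chemical exposure of HepaRG cells. Eight-point half-log series, top 100 uM, 0.5% DMSO vehicle; phenobarbital 1mM induction control; up- or down-regulation fitted.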
# [6] = read-out: Cytochrome P450 (CYP1A1), CYP1A1 (gene 1543); assay: LTEA_HepaRG_CYP1A1: Life Technologies and Expression Analysis (LTEA) Assay for Cytochrome P450 (CYP1A1) using HepaRG (AID 2283454); conditions: mRNA level, 48 h; actives raise or lower the signal
# Summary of the method: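 Differentiated human HepaRG cells, after 48 h plating, exposed in duplicate for 48 h in serum-free induction medium to 8 half-log concentrations up to 100 uM in 0.5% DMSO. CYP1A1 mRNA by qRT-PCR, normalized to ACTB/GAPDH/POLR2A; bidirectional fit versus DMSO.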
# [7] = read-out: CFLAR gene, CFLAR (gene 8837); assay: LTEA_HepaRG_CFLAR: Life Technologies and Expression Analysis (LTEA) Assay for CFLAR gene using HepaRG (AID 2283455); conditions: mRNA level, 48 h; actives raise or lower the signal
# Summary of the method: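 qRT-PCR read-out (Fluidigm/TaqMan) of CFLAR mRNA, normalized to three housekeeping genes, in differentiated human HepaRG cells after 48 h chemical exposure; 8-point half-log series from 100 uM in 0.5% DMSO; bidirectional curve fitting versus DMSO.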
# [8] = read-out: Forkhead box O1 (FOXO1), FOXO1 (gene 2308); assay: LTEA_HepaRG_FOXO1: Life Technologies and Expression Analysis (LTEA) Assay for Forkhead box O1 (FOXO1) using HepaRG (AID 2283456); conditions: mRNA level, 48 h; actives raise or lower the signal
# Summary of the method: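 HepaRG, 48 h exposure, 8-pt half-log series from 100 uM in 0.5% DMSO, duplicates; Fluidigm qRT-PCR mRNA, housekeeping-normalised; bidirectional fit vs DMSO baseline.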
# [9] = read-out: Fatty acid synthase (Homo sapiens) (UniProt P49327); assay: LTEA_HepaRG_FASN: Life Technologies and Expression Analysis (LTEA) Assay for Fatty Acid Synthase (FASN) using HepaRG (AID 2283448); conditions: mRNA level, 48 h; actives raise or lower the signal
# Summary of the method: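 Cells were plated, cultured 48 h, switched to serum-free induction medium, then dosed in duplicate (max 100 uM, half-log dilutions, 0.5% DMSO) for 48 h. RNA was then isolated and FASN quantified by qRT-PCR.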
# [10] = CEETOX_H295R_TESTO: CeeTox H295R High-throughput Steroidogenesis Assay for Testosterone (TESTO) (AID 2283457); conditions: actives raise or lower the signal
# Summary of the method: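 H295R adrenal cells, passage ≤10, exposed to chemicals for 48 h. Testosterone in medium measured by MTBE extraction and HPLC-MS/MS against a 7-point standard curve. Bidirectional fit versus DMSO; MTT viability checked in the same wells.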
# Chain of Fatty acid synthase (Homo sapiens) (P49327 whole entry, looked up): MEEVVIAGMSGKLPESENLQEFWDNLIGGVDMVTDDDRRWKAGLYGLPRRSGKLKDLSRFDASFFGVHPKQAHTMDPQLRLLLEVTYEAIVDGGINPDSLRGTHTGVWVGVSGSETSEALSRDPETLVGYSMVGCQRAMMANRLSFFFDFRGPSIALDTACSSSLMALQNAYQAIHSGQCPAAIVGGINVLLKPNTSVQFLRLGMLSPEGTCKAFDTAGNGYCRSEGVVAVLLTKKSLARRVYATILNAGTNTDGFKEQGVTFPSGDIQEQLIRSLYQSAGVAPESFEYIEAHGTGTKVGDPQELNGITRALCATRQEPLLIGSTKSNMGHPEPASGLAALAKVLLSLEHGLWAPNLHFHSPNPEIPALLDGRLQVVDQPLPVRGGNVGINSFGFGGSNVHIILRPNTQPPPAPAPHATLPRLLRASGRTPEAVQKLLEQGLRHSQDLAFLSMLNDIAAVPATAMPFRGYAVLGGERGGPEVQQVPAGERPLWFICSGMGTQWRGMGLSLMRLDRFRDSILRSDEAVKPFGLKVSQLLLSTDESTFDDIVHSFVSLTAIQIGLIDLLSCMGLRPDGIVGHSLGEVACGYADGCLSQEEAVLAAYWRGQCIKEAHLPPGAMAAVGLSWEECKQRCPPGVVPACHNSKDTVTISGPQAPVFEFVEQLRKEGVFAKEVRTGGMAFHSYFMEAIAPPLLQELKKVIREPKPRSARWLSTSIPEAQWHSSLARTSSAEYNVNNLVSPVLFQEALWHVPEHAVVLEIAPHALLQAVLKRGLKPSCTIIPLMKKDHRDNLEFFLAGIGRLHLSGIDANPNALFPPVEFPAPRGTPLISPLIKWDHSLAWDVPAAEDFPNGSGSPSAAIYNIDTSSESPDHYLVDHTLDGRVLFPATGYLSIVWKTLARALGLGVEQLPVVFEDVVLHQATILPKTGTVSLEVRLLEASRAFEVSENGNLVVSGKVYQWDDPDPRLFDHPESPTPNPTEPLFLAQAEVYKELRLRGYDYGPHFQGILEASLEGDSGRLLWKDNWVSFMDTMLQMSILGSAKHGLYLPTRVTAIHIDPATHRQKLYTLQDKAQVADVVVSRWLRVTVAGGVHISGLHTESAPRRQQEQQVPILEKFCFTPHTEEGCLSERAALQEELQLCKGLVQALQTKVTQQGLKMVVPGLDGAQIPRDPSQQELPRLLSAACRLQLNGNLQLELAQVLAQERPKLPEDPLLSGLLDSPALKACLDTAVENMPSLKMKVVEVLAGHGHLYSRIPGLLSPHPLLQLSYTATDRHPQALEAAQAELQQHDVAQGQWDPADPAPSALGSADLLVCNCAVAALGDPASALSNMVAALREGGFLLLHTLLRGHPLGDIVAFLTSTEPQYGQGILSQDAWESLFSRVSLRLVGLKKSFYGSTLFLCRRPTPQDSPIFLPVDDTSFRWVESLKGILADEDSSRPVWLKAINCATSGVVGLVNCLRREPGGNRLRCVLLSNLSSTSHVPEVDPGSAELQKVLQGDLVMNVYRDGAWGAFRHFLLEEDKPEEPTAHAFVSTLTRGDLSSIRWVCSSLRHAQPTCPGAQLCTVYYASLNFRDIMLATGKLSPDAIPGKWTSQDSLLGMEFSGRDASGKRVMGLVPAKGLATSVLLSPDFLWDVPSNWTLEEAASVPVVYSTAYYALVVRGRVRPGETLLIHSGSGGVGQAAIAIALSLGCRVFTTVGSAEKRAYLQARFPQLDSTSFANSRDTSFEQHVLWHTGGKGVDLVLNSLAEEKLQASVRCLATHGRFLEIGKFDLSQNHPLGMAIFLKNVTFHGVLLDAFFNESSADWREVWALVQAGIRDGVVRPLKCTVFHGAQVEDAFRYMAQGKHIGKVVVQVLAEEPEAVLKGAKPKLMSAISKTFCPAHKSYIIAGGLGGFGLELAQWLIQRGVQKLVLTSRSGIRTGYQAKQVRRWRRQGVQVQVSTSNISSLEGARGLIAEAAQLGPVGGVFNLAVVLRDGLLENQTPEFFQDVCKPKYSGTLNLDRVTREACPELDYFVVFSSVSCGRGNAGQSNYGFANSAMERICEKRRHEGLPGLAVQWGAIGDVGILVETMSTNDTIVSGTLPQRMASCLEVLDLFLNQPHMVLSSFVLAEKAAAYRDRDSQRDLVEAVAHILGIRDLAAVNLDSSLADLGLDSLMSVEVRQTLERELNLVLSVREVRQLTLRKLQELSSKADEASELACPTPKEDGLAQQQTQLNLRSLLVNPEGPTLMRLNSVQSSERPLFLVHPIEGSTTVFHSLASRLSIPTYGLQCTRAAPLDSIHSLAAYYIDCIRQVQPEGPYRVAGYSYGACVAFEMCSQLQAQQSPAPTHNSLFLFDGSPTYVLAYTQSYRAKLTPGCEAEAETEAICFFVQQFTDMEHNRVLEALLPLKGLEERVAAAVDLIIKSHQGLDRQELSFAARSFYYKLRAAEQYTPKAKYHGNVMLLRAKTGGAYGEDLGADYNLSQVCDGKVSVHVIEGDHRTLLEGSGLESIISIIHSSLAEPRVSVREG
compound,measurement,setting,value
Cc1cn([C@H]2C=C[C@@H](CO)O2)c(=O)[nH]c1=O,outcome,[1],inactive
same,outcome,[2],inactive
same,outcome,[3],inactive
same,outcome,[4],inactive
same,outcome,[5],inactive
same,AC50,[6],69.4 µM (active)
same,outcome,[7],inactive
same,outcome,[8],inactive
S=c1[nH]c2ccccc2s1,outcome,[9],inactive
same,outcome,[1],inactive
same,outcome,[2],inactive
same,outcome,[4],inactive
same,outcome,[5],inactive
same,AC50,[6],10.1 µM (active)
same,outcome,[7],inactive
same,outcome,[8],inactive
CN(C)CCCN(C)CCCN(C)C,outcome,[9],inactive
same,outcome,[2],inactive
same,outcome,[4],inactive
same,outcome,[5],inactive
same,outcome,[6],inactive
same,outcome,[7],inactive
same,outcome,[8],inactive
O=[Si]=O,outcome,[9],inactive
same,outcome,[2],inactive
same,outcome,[3],inactive
same,outcome,[4],inactive
same,outcome,[5],inactive
same,AC50,[6],76.6 µM (active)
same,outcome,[7],inactive
same,outcome,[8],inactive
O=C(Oc1ccccc1)c1cccc(C(=O)Oc2ccccc2)c1,outcome,[9],inactive
same,outcome,[1],inactive
same,outcome,[2],inactive
same,outcome,[4],inactive
same,outcome,[5],inactive
same,AC50,[6],67.7 µM (active)
same,outcome,[7],inactive
same,outcome,[8],inactive
same,outcome,[10],inactive
CCCCCCC(C=O)=Cc1ccccc1,outcome,[9],inactive
same,outcome,[2],inactive
same,outcome,[4],inactive
same,outcome,[5],inactive
same,outcome,[6],inactive
same,outcome,[7],inactive
same,outcome,[8],inactive
CC(C)OC(=O)C(C)(C)Oc1ccc(C(=O)c2ccc(Cl)cc2)cc1,outcome,[1],inactive
same,outcome,[2],inactive
same,outcome,[3],inactive
same,outcome,[4],inactive
same,outcome,[5],inactive
same,AC50,[6],50 µM (active)
same,outcome,[7],inactive
same,outcome,[8],inactive
CC(C)COC(=O)CCCCC(=O)OCC(C)C,outcome,[9],inactive
same,outcome,[1],inactive
same,outcome,[2],inactive
same,outcome,[4],inactive
same,outcome,[5],inactive
same,outcome,[6],inactive
same,outcome,[7],inactive
same,outcome,[8],inactive
CCCCCCCC(=O)OC,outcome,[9],inactive
same,outcome,[1],inactive
same,outcome,[2],inactive
same,outcome,[4],inactive
same,AC50,[5],12.1 µM (active)
same,outcome,[6],inactive
same,outcome,[7],inactive
same,outcome,[8],inactive
CC(N)=O,outcome,[9],inactive
same,outcome,[2],inactive
same,outcome,[4],inactive
same,outcome,[5],inactive
same,outcome,[6],inactive
same,outcome,[7],inactive
same,outcome,[8],inactive
O=C1CCCCC1,outcome,[9],inactive
same,outcome,[1],inactive
same,outcome,[2],inactive
same,outcome,[4],inactive
same,outcome,[5],inactive
same,outcome,[6],inactive
same,outcome,[7],inactive
same,outcome,[8],inactive
NC1CCCCC1,outcome,[9],inactive
same,outcome,[1],inactive
same,outcome,[2],inactive
same,outcome,[4],inactive
same,outcome,[5],inactive
same,outcome,[6],inactive
same,outcome,[7],inactive
same,outcome,[8],inactive
CCCCCCCCCCCCCCOS(=O)(=O)O,outcome,[9],inactive
same,outcome,[1],inactive
same,outcome,[2],inactive
same,outcome,[4],inactive
same,outcome,[5],inactive
same,AC50,[6],72.7 µM (active)
same,outcome,[7],inactive
same,outcome,[8],inactive
O=C1OC(c2ccc(O)cc2)(c2ccc(O)cc2)c2ccccc21,AC50,[9],89.6 µM (active)
same,outcome,[1],inactive
same,outcome,[2],inactive
same,AC50,[4],69.2 µM (active)
same,AC50,[5],93.8 µM (active)
same,AC50,[6],50 µM (active)
same,AC50,[7],76.4 µM (active)
same,AC50,[8],50 µM (active)
same,outcome,[10],inactive
COC(=O)CCC(=O)OC,outcome,[9],inactive
same,outcome,[2],inactive
same,outcome,[3],inactive
same,outcome,[4],inactive
same,outcome,[5],inactive
same,AC50,[6],50 µM (active)
same,outcome,[7],inactive
same,outcome,[8],inactive
CCC(C)N(C)C(=O)c1cc2ccccc2c(-c2ccccc2Cl)n1 (stereo not given),outcome,[9],inactive
same,outcome,[1],inactive
same,outcome,[2],inactive
same,outcome,[4],inactive
same,outcome,[5],inactive
same,AC50,[6],37.7 µM (active)
same,outcome,[7],inactive
same,outcome,[8],inactive
same,outcome,[10],inactive
Cc1ccc(C(C)(C)C)c(O)c1,outcome,[9],inactive
same,outcome,[2],inactive
same,outcome,[4],inactive
same,outcome,[5],inactive
same,AC50,[6],41.7 µM (active)
same,outcome,[7],inactive
same,outcome,[8],inactive
O=NO,outcome,[9],inactive
same,outcome,[2],inactive
same,outcome,[3],inactive
same,outcome,[4],inactive
same,outcome,[5],inactive
same,outcome,[6],inactive
same,outcome,[7],inactive
same,outcome,[8],inactive
O=C1NC(=O)C(c2ccccc2)(c2ccccc2)N1,outcome,[9],inactive
same,outcome,[1],inactive
same,outcome,[2],inactive
same,outcome,[4],inactive
same,outcome,[5],inactive
same,AC50,[6],65.1 µM (active)
same,outcome,[7],inactive
same,outcome,[8],inactive
Cc1c(C)c2c(c(C)c1O)CCC(C)(COc1ccc(CC3SC(=O)NC3=O)cc1)O2 (stereo not given),outcome,[9],inactive
same,outcome,[2],inactive
same,outcome,[3],inactive
same,AC50,[4],50 µM (active)
same,AC50,[5],93 µM (active)
same,AC50,[6],27.5 µM (active)
same,outcome,[7],inactive
same,outcome,[8],inactive
same,outcome,[10],inactive
CC(=O)[C@@]1(O)CC[C@H]2[C@@H]3CCC4=CC(=O)CC[C@]4(C)[C@H]3CC[C@@]21C,AC50,[9],50 µM (active)
same,outcome,[1],inactive
same,outcome,[2],inactive
same,outcome,[4],inactive
same,outcome,[5],inactive
same,outcome,[7],inactive
same,outcome,[8],inactive
CS(=O)(=O)c1ccc([C@@H](C[C@H]2CCC(=O)C2)C(=O)Nc2cnccn2)cc1Cl,outcome,[9],inactive
same,AC50,[1],2.19 µM (active)
same,outcome,[2],inactive
same,outcome,[4],inactive
same,outcome,[5],inactive
same,AC50,[7],0.753 µM (active)
same,AC50,[8],1.27 µM (active)
O=C(O)CC(O)(CC(=O)O)C(=O)O,outcome,[9],inactive
same,outcome,[1],inactive
same,outcome,[2],inactive
same,outcome,[4],inactive
same,outcome,[5],inactive
same,AC50,[6],50 µM (active)
same,outcome,[7],inactive
same,outcome,[8],inactive
CC(=O)CC(c1ccccc1)c1c(O)c2ccccc2oc1=O (stereo not given),AC50,[9],13.4 µM (active)
same,outcome,[1],inactive
same,outcome,[2],inactive
same,outcome,[4],inactive
same,outcome,[5],inactive
same,outcome,[6],inactive
same,outcome,[7],inactive
same,outcome,[8],inactive
